Values joined by “and” are separate entries in the source; they are usually repeats but may differ in a detail not shown here. Equal values may be shown once. In all, about 420,000 compounds went through this assay and about 64,000 (15%) were called active. Roughly 27% stayed inconclusive and do not appear here. Calls come from the whole dose curve; as a rule, active = well fitted inhibition curve with a large enough effect; inconclusive = small, poorly fitted or top-dose-only effect; inactive = flat fitted curve, though single readings scatter. Only a sample is shown. A call without a number means that no potency is given here.
Potency is the fitted concentration of half-maximal effect.

The nature of this test: qHTS for Inhibitors of human tyrosyl-DNA phosphodiesterase 1 (TDP1): qHTS in cells in absence of CPT. Note: nearly all actives have a fitted effect of over 55% in size. Particulars: DT40 Tdp1-/- hTDP1 cells, no CPT, ATP luminescence, 48 h; activity change, negative = growth inhibition: at 46.2 µM (top of the series). An excerpt:
Human tyrosyl-DNA phosphodiesterase 1 (TDP1) is a novel repair gene, and we propose to use it as a new target for anticancer drug development. TDP1 is not an essential protein, but under treatment with topoisomerase I poison (camptothecin: CPT), TDP1 works as a critical factor for cell survival. To directly identify novel TDP1 inhibitors active in a cellular environment, we have knocked-out the Tdp1 gene in chicken DT40 cells (Tdp1-/-) and generated a complemented counterpart cells that contains a stable transfection of the human TDP1 gene (Tdp1-/-;hTDP1 cells). For the primary screen, Tdp1-/-;hTDP1 cells will be exposed to small molecules in the presence or absence of CPT, and their growth kinetics will be evaluated after 48 hours by measuring ATP activity. […] The hit compounds will then be evaluated in the presence or absence of CPT using Tdp1-/- cells. […] In tertiary assays, biochemical gel-based assays will be used to assess whether the hit compounds specifically target TDP1.
To this end, we have screened this cell line against the MLSMR in two primary screens. In one screen we add CPT and in the other we screen in the absence of CPT; this AID represents the screen where CPT was absent.
NIH Chemical Genomics Center [NCGC]
NIH Molecular Libraries Probe Centers Network [MLPCN]
Assay Submitter (PI): Yves Pommier, NCI
DT40-hTDP1 cells without 20 nM Camptothecin (add 20 microL of DMSO in 1 L of cell culture medium) were dispensed at 400 cells/5microL/well in tissue culture treated 1536-well white wall/solid bottom assay plates (Greiner Bio-One North America, NC, U.S.A.) using a Multidrop Combi 8 channel dispenser (Thermo Fisher, Waltham, MA, USA). 23 nL compounds and controls were transferred using the pin tool (Kalypsys, San Diego, CA, USA) to the assay plates. The assay plates were then incubated at 37 masculineC for a minimum 48 hr. Three microL of Cell Titer Glo solution was added to the plates and incubated at RT in dark for 30 min. Luminescence was read using ViewLux (Perkin Elmer) with 1 sec exposure slow speed, high gain and 2x binning.
On the technique in general: qHTS replaces the single test concentration by a dilution series.
In the case of `CS(=O)(=O)Nc1cccc(C2=NN(S(=O)(=O)c3ccccc3)C(c3cccs3)C2)c1` (stereo not given), the Potency result was “inactive”.
For `CC/C(=C(/c1ccccc1)c1ccc(OCC[N+](C)(C)C)cc1)c1ccccc1` the value was 23.1 µM (active); for `CC(C(=O)N1CCOCC1)N1c2cccc3cccc(c23)S1(=O)=O` (stereo not given), “inactive”; for `Cc1[nH]c(C)c(S(=O)(=O)N2CCN(c3cccc(C(F)(F)F)c3)CC2)c1C(=O)N1CCCCC1`, 10.3 µM (active).
For `CNC(=S)NNC(=O)c1sccc1OCc1ccccc1` the value was “inactive”.
Turning to `CCOc1ccc(-n2cnnn2)cc1S(=O)(=O)N1CCC(C)CC1C` (stereo not given), the Potency entry was “inactive”.
The value for `COc1ccc(C2/C(=C(/O)c3ccc4c(c3)CC(C)O4)C(=O)C(=O)N2Cc2ccncc2)cc1` (stereo not given) was “inactive”; that for `CN(C)C(=O)c1ccc(NC(=O)c2ccccc2-c2ccccc2)cc1` was “inactive”; that for `CC1=C(c2ccc(F)cc2)S(=O)(=O)N=C1N1CCC(C(=O)NCCc2ccccc2C)CC1` was “inactive”.
The value for `CC(C)(C)NC(=O)CSC(=Nc1ccccc1F)NC#N` was 16.4 µM (active); that for `Nc1c(Cl)cc(-c2csc(N3CCCC3c3nc4cc(Cl)c(Cl)cc4n3CCOCCO)n2)cc1Cl` (stereo not given) was “inactive”; that for `CCOC(=O)C1CCN(C(c2ccc(F)cc2)c2sc3nc(-c4ccco4)nn3c2O)CC1` (stereo not given) was “inactive”.
The value for `COC(C[C@@H]1O[C@@H]1C(=O)[C@@H](C)OCc1ccccc1)OC` was “inactive”; that for `FC(F)Oc1ccccc1NC(=S)Nc1cccc(Cl)c1Cl` was “inactive”.
As for `Cc1cccc(NC(=O)C2CCN(C(=O)NC3CCCCC3)CC2)c1`, the Potency entry is “inactive”.
For `O=C1CC(Cc2ccccc2)C(=O)N1c1ccc(Cl)cn1` (stereo not given) the value was “inactive”; for `O=C(Nc1ccncc1)c1ccc(Cl)c([N+](=O)[O-])c1`, 14.6 µM (active).
For `CCOc1ccc(NC(=O)CC2NCCNC2=O)cc1` (stereo not given) the value was “inactive”; for `CCOC(=O)C1=CCC(c2ccc(F)cc2)N(S(=O)(=O)c2ccc(C)cc2)C1` (stereo not given), 18.4 µM (active).
With `Cc1ccccc1NC(=O)c1ccccc1NS(=O)(=O)c1cccc2cccnc12`, the Potency entry was “inactive”.
As to `CN1C(=O)c2ccc(NC(=O)C3CCCCC3)cc2C1=O`, the Potency result was “inactive”.
The value for `CCN(C(=O)COC(=O)CCOc1cccc(C)c1)c1c(N)n(Cc2ccccc2)c(=O)[nH]c1=O` was 18.4 µM (active); that for `CC1Cc2ccccc2N1CC(=O)Nc1ccc(S(N)(=O)=O)cc1` (stereo not given) was “inactive”.
The value for `c1ccc(CCc2ccccn2)cc1` was “inactive”.
For `CC1(c2ccccc2)NC(=O)N(CC(=O)Nc2cc(Cl)ccc2N2CCOCC2)C1=O` (stereo not given) the value was “inactive”.
For the compound `O=C(c1cccc(S(=O)(=O)N2CCCC2)c1)N(Cc1ccco1)C1CCS(=O)(=O)C1` (stereo not given), the Potency entry was “inactive”.
For `OCC1(CCc2ccccc2)CCN(Cc2ccc3nsnc3c2)CC1` the value was “inactive”.
Take `CCCn1c(=N)n(CC(O)COc2ccccc2OC)c2ccccc21` (stereo not given): the Potency is 7.31 µM (active).
The value for `O=C(C=CC(=O)Nc1ccc(F)cc1F)Nc1ccc(F)cc1F` was “inactive”; that for `COc1ccc(S(=O)(=O)N2CCN(c3ccc(F)cc3)CC2)cc1-c1noc(C)n1` was “inactive”; that for `O=C(Nc1nc2c(F)cc(F)cc2s1)C1COc2ccccc2O1` (stereo not given) was “inactive”.
For `O=C(COC(=O)c1ccccc1SCC(=O)N1CCCC1)Nc1ccccc1OC(F)F` the value was “inactive”; for `Cc1cccc2sc(N(CCCN(C)C)C(=O)CCS(=O)(=O)c3ccccc3)nc12`, 1.64 µM (active).
For `Cc1cc(NC(=O)c2ccc(-c3ccc(Cl)cc3)o2)cc(-c2nc3ncccc3o2)c1O`, the Potency entry was “inactive”.
For `COCCNc1cc(-c2c(C)noc2C)ncn1` the value was “inactive”; for `O=C(O)CCn1c(SCc2cc(=O)n3ccccc3n2)nc2ccsc2c1=O`, “inactive”.
The value for `C=CCn1c(COc2ccccc2)nnc1SCC(=O)NCC(=O)OCC` was “inactive”; that for `Cc1ccc(C(C)C)cc1OCCN1CCCC1` was “inactive”; that for `CCc1nn(CCCN2CCN(c3cccc(Cl)c3)CC2)c(=O)n1CCOc1ccccc1` was 15 µM (active) and 5.31 µM (active).
As to `COc1ccc(S(=O)(=O)NNC(=O)Nc2ccc(C)cc2)c(OC)c1`, the Potency entry is “inactive”.
For `CC1Cc2[nH][nH]c(=O)c2C(C2CC2)O1` (stereo not given) the value was “inactive”.
As to `O=c1nc(NO)ccn1C1CCCO1` (stereo not given), the Potency result is “inactive”.
With `Cc1ccccc1C(=O)Nc1ccccc1Sc1ccccc1`, the Potency result was “inactive”.
The value for `O=C(COC(=O)c1ccncc1)c1ccccc1` was “inactive”; that for `COc1ccccc1OCCOc1ccc(/C=N/n2cnnc2)cc1` was “inactive”.
For `O=c1c2c(-c3ccccc3)ccnc2[nH]n1-c1ccccc1` the value was “inactive”; for `CCn1c(CNC(=O)c2cc(OC)c(OC)c(OC)c2)cc2cc(C)ccc21`, 13 µM (active).
With `O=C(N/N=C/c1ccco1)c1csc2c1CCCC2`, the Potency was 5.8 µM (active).
For `CC(C)C(c1nnnn1C(C)(C)C)N1CCN(Cc2cccnc2)CC1` (stereo not given) the value was “inactive”; for `COc1ccc(NC(=O)CN(C)C(=O)c2ccc(NC3CC3)c([N+](=O)[O-])c2)cc1`, “inactive”; for `CC1CN(Cc2nc3c(c(=O)n(C)c(=O)n3C)n2Cc2cccc(Cl)c2)CC(C)O1` (stereo not given), “inactive”.
The value for `Cc1ccc(S(=O)(=O)N[C@H]2CCC[C@@H]2O)cc1` was “inactive”.
For `O=C(Cn1c(-c2cscn2)nc2ccccc21)Nc1ccc(Cl)cc1`, the Potency is 20.6 µM (active).
For `CCCC(NS(=O)(=O)c1ccc(OC)cc1)C(=O)O` (stereo not given) the value was “inactive”; for `O=C(NCCCN1CCOCC1)c1ccccc1NS(=O)(=O)c1ccc(F)cc1`, “inactive”.
As to `Cc1ccc(Cn2ccc(NC(=O)C3C4CCC(C4)C3C(=O)O)n2)cc1` (stereo not given), the Potency entry is “inactive”.
The value for `CC(C)Sc1ncnc2c1cnn2-c1ccccc1` was “inactive”; that for `O=C(NCc1ccccc1)C1c2ccccc2OCC(=O)N1CCCN1CCOCC1` (stereo not given) was “inactive”; that for `O=C(c1cccc([N+](=O)[O-])c1)N1CCN(Cc2ccccc2)CC1` was “inactive”.
For `O=C(CCNC(=O)c1ccc(Br)cc1)Nc1cccc(S(=O)(=O)N2CCCCC2)c1` the value was 18.4 µM (active); for `O=C(O)C1CCN(S(=O)(=O)N2CCOCC2)CC1`, “inactive”; for `CC(C)Nc1ncnc2c1nnn2Cc1ccccc1`, “inactive”.
As to `CCOC(=O)C(C)N(c1ccccc1Cl)S(C)(=O)=O` (stereo not given), the Potency entry was “inactive”.
The value for `Cc1cccc(NC(=S)N2CCC(O)CC2)c1C` was “inactive”; that for `Cc1cccc(OCCNC(=O)CSc2ccc(C(F)(F)F)cc2[N+](=O)[O-])c1` was 16.4 µM (active).

Source of the values: PubChem BioAssay AID686978 (National Center for Advancing Translational Sciences (NCATS), 2013).
